This passage reports Potency, activity change, negative = inhibition and activity, negative = inhibition results from PubChem BioAssay (NCATS).

In assay [1] the target is Lysosomal acid glucosylceramidase (Homo sapiens) (UniProt P04062). Briefly: Glucocerebrosidase-p2 (AID 348; in the data active means potency below about 10 µM; further: potency means the concentration at half of the fitted maximal effect). The following applies: purified GBA, blue fluorogenic substrate, 40 min. The essentials:
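Compounds titrated from 0.6 nM upwards against 0.2 nM enzyme in pH 5.9 citric acid/KH2PO4, taurocholate, tween-20; blue fluorogenic substrate 80 uM, 40 min room temperature, stopped and read Ex 365/Em 440 for AC50.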

Assay [2] in a line: AP1 Signaling Pathway (AID 357). Further: on the % scale 0 is the no-effect control and ±100 the full control effect. The following applies: ME-180 AP-1-bla reporter, EGF-induced, beta-lactamase ratio, 5 h; at 7.69 µM (top of the series) unless noted. The essentials: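 ME-180 cells with beta-lactamase reporter under AP-1 response element, stimulated with EC50 EGF; compounds tested in titration series, 5 h at 37 °C. CCF4 substrate added 2.5 h at room temperature; 460/530 nm emission ratio gave %activity and AC50.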

Assay [3] concerns the target Cytochrome P450 1A2 (Homo sapiens) (UniProt P05177). Briefly: p450-cyp1a2 (AID 410; calls by dose curve; further: potency means the concentration at half of the fitted maximal effect;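 on activity change, negative = inhibition: -100% = full effect of reference inhibitor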). The following applies: recombinant CYP1A2, luciferin-ME demethylation, luminescence; series mostly up to 11.4 µM. The essentials: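 Luminescent readout of luciferin formed from Luciferin-ME by human CYP1A2; data normalized against complete inhibition by 57 uM furafylline. Enzyme 20nM, substrate 100uM at Km, 100mM KPO4 buffer, 60 min reaction at room temperature.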

Assay [4] is described as follows: NFAT Signaling Pathway (AID 444).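 Further: carbachol stimulus at about its EC50 of 1 µM final; on the % scale 0 is the no-effect control and ±100 the full control effect.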 The following applies: Jurkat NFAT-bla M1, carbachol, beta-lactamase ratio, 5 h; at 7.69 µM (top of the series) unless noted. The essentials: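 Jurkat cells with NFAT-driven β-lactamase reporter and co-expressed M1 receptor, stimulated with carbachol (final 1 uM, ~EC50), compound titration, 5 h at 37 °C. CCF4 loaded 1 h at RT; 460/530 nm ratio gave %activity and AC50.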

A short description of assay [5]: Stat Signaling Pathway (AID 446).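 Further: ME-180 cervical cancer cells given 40 pM IL-6 alongside compound; SIE-controlled beta-lactamase reporter measured as 460/530 nm FRET emission ratio; on the % scale 0 is the no-effect control and ±100 the full control effect.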 The conditions noted are these: ME-180 (cervical carcinoma) SIE beta-lactamase reporter, IL-6 stimulated, 5 h; at 7.69 µM (top of the series) unless noted. The essentials: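 IL-6/STAT signaling read in ME-180 cells via an SIE beta-lactamase reporter. Stimulus was 40 pM IL-6 (its AC50) for 5 hrs, so both activation and inhibition register.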
Assay [6] deals with Glucocorticoid receptor (Homo sapiens) (UniProt P04150). Nature of the assay: GR-GFP Redistribution (AID 450;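 active means compounds whose dose series gives a full or clear partial fitted curve of increased nuclear translocation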; further: potency means the concentration at half of the fitted maximal effect). The conditions noted are these: U2OS GR-GFP nuclear translocation, laser cytometry, 2 h.
Sequence of Glucocorticoid receptor (Homo sapiens) (P04150 whole entry, looked up): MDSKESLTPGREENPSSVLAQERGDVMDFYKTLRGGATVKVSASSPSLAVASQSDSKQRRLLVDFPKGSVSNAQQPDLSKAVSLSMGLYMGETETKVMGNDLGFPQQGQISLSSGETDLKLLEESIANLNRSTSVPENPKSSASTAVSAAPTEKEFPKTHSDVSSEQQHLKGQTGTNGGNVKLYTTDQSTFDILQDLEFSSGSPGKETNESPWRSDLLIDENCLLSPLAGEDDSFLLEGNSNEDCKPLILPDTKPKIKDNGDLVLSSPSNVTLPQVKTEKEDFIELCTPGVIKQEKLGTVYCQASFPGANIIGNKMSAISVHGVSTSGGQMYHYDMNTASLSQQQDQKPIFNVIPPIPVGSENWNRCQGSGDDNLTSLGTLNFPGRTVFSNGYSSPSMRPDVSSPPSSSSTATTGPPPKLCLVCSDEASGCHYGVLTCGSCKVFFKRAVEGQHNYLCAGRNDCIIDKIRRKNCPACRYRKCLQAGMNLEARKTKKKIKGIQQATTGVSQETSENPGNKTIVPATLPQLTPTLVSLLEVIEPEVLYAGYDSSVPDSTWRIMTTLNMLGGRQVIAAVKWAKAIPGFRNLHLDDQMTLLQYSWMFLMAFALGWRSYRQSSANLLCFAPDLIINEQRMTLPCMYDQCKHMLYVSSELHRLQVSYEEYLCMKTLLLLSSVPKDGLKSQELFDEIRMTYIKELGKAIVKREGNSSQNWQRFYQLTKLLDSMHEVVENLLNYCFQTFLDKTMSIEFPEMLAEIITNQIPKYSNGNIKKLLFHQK
Assay [7] shares this target. Briefly: GR-EFC Redistribution (AID 451; calls by dose curve; further: potency means the concentration at half of the fitted maximal effect). The conditions noted are these: CHO-K1 GR-EFC translocation, beta-gal luminescence, 2 h. The essentials:
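CHO-K1 cells expressing nuclear EA and GR-ED fragments of b-gal; compounds titrated up to 46 uM final, 2 h at 37 C. GR nuclear translocation read as complemented b-gal luminescence after 1 h RT detection.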

Assay [8] concerns the target Mitogen-activated protein kinase 10 (Mus musculus) (UniProt Q61831). Briefly: JNK3 AlphaScreen Assay (AID 530).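 Further: kinase came from lysate of stimulated human HepG2 cells; signal reports phosphorylation of biotinylated GST-cJun 1-79 at Ser73 with 10 µM ATP; on the % scale 0 is the no-effect control and ±100 the full control effect.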 The conditions noted are these: JNK3 lysate, c-Jun phosphorylation; series mostly up to 11.4 µM. The essentials: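 Pre-activated (IL-1β/TNFα) JNK3 in HepG2 lysates phosphorylates biotin-GST-cJun(1-79), 10 uM ATP; anti-phospho-cJun(Ser73) AlphaScreen read at room temperature, pH 7.6 Tris buffer. Compounds pre-incubated 15 min as titrations.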
Background: Bead proximity is the source of the signal in Alpha formats.

Assay [9] deals with 3',5'-cyclic-AMP phosphodiesterase 4B (Homo sapiens) (UniProt Q07343). Nature of the assay: qHTS Assay for Inhibitors of PDE-IV (AID 607; active means well fitted activation curve with a large enough effect in the main read-out, with a control signal flat, not every such curve was filed as active; further: % of control where 0% means no effect). The conditions noted are these: HEK293 ACTOne CNG channel cells, membrane potential fluorescence; series mostly up to 22.9 µM. The essentials:
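Live HEK293 cells with a modified cyclic nucleotide-gated (CNG) channel report intracellular cAMP via membrane-potential dye fluorescence (ex 535/em 590 nm). Endogenous PDE-IV was targeted. Compounds were tested at up to 22.9 uM final; RO 20-1724 100 uM served as control.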
(In general: qHTS replaces the single test concentration by a dilution series.)

The target of assay [10] is Cytochrome P450 2C19 (Homo sapiens) (UniProt P33261). Briefly: qHTS Assay for Inhibitors and Substrates of Cytochrome P450 2C19 (AID 899; active means well fitted inhibition curve with a large enough effect; further: nearly all actives have a fitted effect of over 60% in size; further: potency means the concentration at half of the fitted maximal effect). The following applies: recombinant CYP2C19, luciferin-H EGE luminescence; series mostly up to 11.4 µM. The essentials: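 Signal comes from luciferase acting on luciferin released by CYP2C19-mediated hydroxylation of Luciferin-H EGE, 10uM (KM). Assay mix: 5nM enzyme, 50mM KPO4; 60 min at 37C with NADPH regeneration. Data normalized against 57uM ketoconazole.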
Sequence of Cytochrome P450 2C19 (Homo sapiens) (P33261 whole entry, looked up): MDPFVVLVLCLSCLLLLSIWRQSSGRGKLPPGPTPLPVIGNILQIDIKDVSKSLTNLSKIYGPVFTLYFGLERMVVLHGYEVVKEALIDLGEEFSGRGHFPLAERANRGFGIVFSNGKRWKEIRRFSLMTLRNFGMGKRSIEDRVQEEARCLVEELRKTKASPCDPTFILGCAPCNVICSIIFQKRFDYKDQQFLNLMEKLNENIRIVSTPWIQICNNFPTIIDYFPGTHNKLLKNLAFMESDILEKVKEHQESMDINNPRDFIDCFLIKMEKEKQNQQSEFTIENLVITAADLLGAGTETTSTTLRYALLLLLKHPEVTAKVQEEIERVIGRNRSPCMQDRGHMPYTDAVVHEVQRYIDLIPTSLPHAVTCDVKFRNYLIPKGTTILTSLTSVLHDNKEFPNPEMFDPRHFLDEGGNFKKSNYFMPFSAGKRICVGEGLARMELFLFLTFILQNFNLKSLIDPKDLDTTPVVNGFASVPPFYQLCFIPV

Values without a mark were called inactive. Records with an inconclusive call do not appear. Active and inactive are the calls of the source. Unless noted, the call rests on the fitted dose curve; in most records, active means well fitted curve in either direction with a large enough effect (not every such curve was filed as active); inconclusive means small, poorly fitted or top-dose-only effect, or another doubt; inactive means flat fitted curve, though single readings scatter.

Sequence of 3',5'-cyclic-AMP phosphodiesterase 4B (Homo sapiens) (Q07343 whole entry, looked up): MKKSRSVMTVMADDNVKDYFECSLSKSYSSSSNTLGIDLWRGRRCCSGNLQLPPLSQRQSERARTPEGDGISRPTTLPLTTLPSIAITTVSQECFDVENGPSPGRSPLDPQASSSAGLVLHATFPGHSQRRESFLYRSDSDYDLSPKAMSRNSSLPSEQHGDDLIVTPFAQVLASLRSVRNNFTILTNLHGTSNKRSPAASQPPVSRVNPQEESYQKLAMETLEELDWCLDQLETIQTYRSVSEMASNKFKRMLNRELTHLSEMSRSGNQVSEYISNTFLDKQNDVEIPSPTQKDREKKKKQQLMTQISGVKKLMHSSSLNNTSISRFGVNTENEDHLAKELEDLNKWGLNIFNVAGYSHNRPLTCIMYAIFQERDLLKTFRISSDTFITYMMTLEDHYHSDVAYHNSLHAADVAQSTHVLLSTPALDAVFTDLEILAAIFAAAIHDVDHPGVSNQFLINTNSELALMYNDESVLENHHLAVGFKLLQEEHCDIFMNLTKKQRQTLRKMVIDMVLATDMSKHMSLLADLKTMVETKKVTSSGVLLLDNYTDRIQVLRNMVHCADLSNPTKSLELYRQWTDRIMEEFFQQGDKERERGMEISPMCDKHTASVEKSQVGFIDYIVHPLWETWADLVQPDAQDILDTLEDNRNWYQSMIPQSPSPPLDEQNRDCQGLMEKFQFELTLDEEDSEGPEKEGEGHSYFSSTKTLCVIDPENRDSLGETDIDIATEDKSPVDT
Sequence of Lysosomal acid glucosylceramidase (Homo sapiens) (P04062 whole entry, looked up): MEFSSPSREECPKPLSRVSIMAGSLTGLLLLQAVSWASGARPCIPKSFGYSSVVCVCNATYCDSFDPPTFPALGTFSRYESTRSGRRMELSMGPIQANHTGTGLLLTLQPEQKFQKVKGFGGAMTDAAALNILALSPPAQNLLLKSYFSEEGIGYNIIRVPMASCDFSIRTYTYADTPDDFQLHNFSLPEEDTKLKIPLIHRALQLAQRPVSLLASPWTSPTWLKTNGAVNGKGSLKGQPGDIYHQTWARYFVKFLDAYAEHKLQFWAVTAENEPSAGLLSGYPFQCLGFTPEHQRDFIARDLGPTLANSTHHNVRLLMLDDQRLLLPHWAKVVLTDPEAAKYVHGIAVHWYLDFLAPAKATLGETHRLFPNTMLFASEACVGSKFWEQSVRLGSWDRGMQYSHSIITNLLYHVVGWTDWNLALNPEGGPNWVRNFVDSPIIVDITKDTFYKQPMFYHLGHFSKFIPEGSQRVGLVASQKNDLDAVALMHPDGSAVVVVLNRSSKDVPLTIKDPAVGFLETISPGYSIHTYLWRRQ
Sequence of Cytochrome P450 1A2 (Homo sapiens) (P05177 whole entry, looked up): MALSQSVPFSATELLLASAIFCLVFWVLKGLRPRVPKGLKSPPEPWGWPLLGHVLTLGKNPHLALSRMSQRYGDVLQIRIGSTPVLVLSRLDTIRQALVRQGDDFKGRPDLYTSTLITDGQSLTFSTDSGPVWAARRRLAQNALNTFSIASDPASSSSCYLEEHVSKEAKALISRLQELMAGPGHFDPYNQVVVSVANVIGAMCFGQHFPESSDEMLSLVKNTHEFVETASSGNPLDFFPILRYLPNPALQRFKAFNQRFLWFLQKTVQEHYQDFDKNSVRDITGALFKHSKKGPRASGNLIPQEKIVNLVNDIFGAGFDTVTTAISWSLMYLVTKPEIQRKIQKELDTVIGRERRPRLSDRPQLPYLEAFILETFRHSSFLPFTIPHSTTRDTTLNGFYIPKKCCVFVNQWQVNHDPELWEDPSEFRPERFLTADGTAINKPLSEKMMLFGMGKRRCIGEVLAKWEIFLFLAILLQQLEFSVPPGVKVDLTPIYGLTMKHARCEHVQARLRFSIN

On to `O[C@@H]1[C@@H](OCc2ccccc2)OC[C@H](O)[C@@H]1O`, for which the Potency in [1] was over 11.4 µM; in assay [6], over 46 µM; in [7], over 9.22 µM. For the same compound, the activity change, negative = inhibition in [2] was 17.3%; in assay [4], -8.65%. Further, the Potency entry in assay [3], in [8], in [9] and in [10] was “inactive” throughout. Also, in [5], the activity, negative = inhibition was 4.2%.

Consider `CC(C)(C)COS(=O)OCC(C)(C)C`, for which the results for the Potency in [1], in assay [6] and in assay [7] were over 11.4 µM, over 46 µM and over 9.22 µM, respectively. In addition, the results for the activity change, negative = inhibition in assay [2] and in assay [4] were -7.58% and 3.4%, respectively. Also, the Potency result in [3], in [8], in [9] and in [10] was “inactive” each time. Further, the activity, negative = inhibition in assay [5] was 13.1%.

Regarding `O=C(CC1(O)CCCCC1)OC1CCCC1`, the Potency was over 11.4 µM in [1], over 46 µM in assay [6], over 9.22 µM in [7] and 1.58 µM (active) in [10]. Further, the activity change, negative = inhibition in [2] is 8.55%; in [4], 16.8%. In addition, the Potency result in assay [3], in assay [8] and in assay [9] was “inactive” each time. Moreover, the activity, negative = inhibition in assay [5] is 4.14%.

For `Cn1c(=O)c2c(nc(C(=N)SCC(=O)O)n2C)n(C)c1=O`, the Potency was over 11.4 µM in assay [1], 1.26 µM (active) in [3], over 46 µM in assay [6] and over 9.22 µM in assay [7]. Further, the activity change, negative = inhibition was -5.29% in [2] and 4.58% in assay [4]. Further, the activity, negative = inhibition in assay [5] was -6.13%. Moreover, the Potency entry in assay [8], in assay [9] and in assay [10] was “inactive” throughout.

`Cc1cc(O)c(C(C)C)cc1NC(=O)Nc1cccc2ccccc12`: the Potency was over 11.4 µM in [1]; 0.794 µM (active) in [3]; over 46 µM in [6]; over 9.22 µM in assay [7]; 0.0501 µM (active) in assay [10]. Also, the activity change, negative = inhibition is -27.4% in assay [2] and -15.2% in assay [4]. Further, the activity, negative = inhibition in [5] was -19%. For the same compound, the Potency entry in assay [8] and in assay [9] was “inactive” throughout.

For the compound `Oc1ccccc1C(Sc1nc2ccccc2s1)Sc1nc2ccccc2s1`, the Potency in assay [1] is over 11.4 µM; in [3] it was 1.26 µM (active); in assay [6], over 46 µM; in [7], over 9.22 µM; in [10], 3.16 µM (active). Moreover, the results for the activity change, negative = inhibition in assay [2] and in assay [4] were 10.8% and 5.9%, respectively. In assay [5], the activity, negative = inhibition was -11.5%. Moreover, the Potency result in [8] and in [9] was “inactive” throughout.

Regarding `Clc1ccccc1C(Nc1ncccn1)Nc1ncccn1`, the Potency is over 11.4 µM in assay [1], over 46 µM in assay [6] and over 9.22 µM in assay [7]. Besides, the activity change, negative = inhibition in assay [2] is 4.25%; in assay [4], 3.12%. For the same compound, the Potency result in assay [3], in [8], in assay [9] and in assay [10] was “inactive” throughout. Besides, the activity, negative = inhibition in assay [5] is 3.77%.

Consider `CN(C)c1ccc(C(=C2C=CC(=[N+](C)C)C=C2)c2c(O)c(S(=O)(=O)O)cc3cc(S(=O)(=O)O)ccc23)cc1`, for which the Potency in [1] is over 11.4 µM; in assay [3] it was 3.98 µM (active); in assay [6], over 46 µM; in assay [7], over 9.22 µM. The activity change, negative = inhibition is 3.1% in assay [2] and -12.3% in assay [4]. For the same compound, the activity, negative = inhibition in assay [5] was 4.39%. Besides, the Potency entry in assay [8], in [9] and in [10] was “inactive” throughout.

As to `c1cncc(CNc2ncn[nH]2)c1`, the results for the Potency in assay [1], in assay [6] and in assay [7] were over 11.4 µM, over 46 µM and over 9.22 µM, respectively. The activity change, negative = inhibition in assay [2] is 12.7%; in [4], 15.3%. The Potency result in assay [3], in assay [8], in assay [9] and in [10] was “inactive” throughout. Moreover, in [5], the activity, negative = inhibition was -1.59%.

Consider `Cn1c(=O)c2c(nc(NCCNc3nc4c(c(=O)n(C)c(=O)n4C)n3C)n2C)n(C)c1=O`, for which the Potency in [1] is over 11.4 µM; in [6] it was over 46 µM; in [7], over 9.22 µM. Besides, the activity change, negative = inhibition is 4.17% in assay [2] and 8.54% in assay [4]. For the same compound, the Potency result in assay [3], in [8], in assay [9] and in [10] was “inactive” each time. Also, the activity, negative = inhibition in assay [5] was 14.6%.

With `O=C(CCN1CCCCC1)N1CCc2c([nH]c3ccccc23)[C@H]1c1cccnc1`, the Potency in assay [1] is over 11.4 µM; in assay [6], over 46 µM; in assay [7] it was over 9.22 µM. The figures for the activity change, negative = inhibition in [2], in [3] and in assay [4] were 4.71%, -19.7% [at 2.29 µM] and -15.8%, respectively. Further, in assay [5], the activity, negative = inhibition was -6.32%. Also, the Potency result in assay [8], in assay [9] and in [10] was “inactive” in each case.

With `Cn1c(=O)c2c(nc(Cc3ccccc3)n2CC(=O)O)n(C)c1=O`, the Potency in assay [1] is over 11.4 µM; in assay [6], over 46 µM; in assay [7] it was over 9.22 µM. The figures for the activity change, negative = inhibition in [2], in assay [3] and in [4] were 6.03%, -13.2% [at 2.29 µM] and 0.0397%, respectively. Further, the activity, negative = inhibition in assay [5] was 10.4%. Also, the Potency result in assay [8], in assay [9] and in assay [10] was “inactive” throughout.

`Cn1c(=O)c2[nH]c(CCCCC(=O)O)nc2n(C)c1=O`: the Potency in assay [1] was over 11.4 µM; in assay [3] it was 0.794 µM (active); in [6], over 46 µM; in assay [7] it was over 9.22 µM. The activity change, negative = inhibition was 1.28% in [2] and 6.73% in assay [4]. In assay [5], the activity, negative = inhibition was 1.27%. Moreover, the Potency result in assay [8], in assay [9] and in [10] was “inactive” each time.

Turning to `N=C(N)CCNC(=O)[C@@H]1CCC(N)=N1`, the Potency is over 11.4 µM in [1], over 46 µM in assay [6] and over 9.22 µM in [7]. Also, the activity change, negative = inhibition in assay [2] was 4.22%; in assay [3], -3.4% [at 2.29 µM]; in assay [4], 3.47%. Also, the activity, negative = inhibition in assay [5] is 1.16%. The Potency result in assay [8], in [9] and in assay [10] was “inactive” each time.

Turning to `Cc1c(N2CCCC2)cc2c(c1NC(=O)c1ccccc1Cl)C(C)(C)CC2(C)C`, the Potency was over 11.4 µM in assay [1], over 46 µM in [6], over 9.22 µM in [7] and 0.794 µM (active) in [10]. The activity change, negative = inhibition in assay [2] is -3.93%; in assay [3], -13.1% [at 2.29 µM]; in [4] it was -10.2%. In addition, the activity, negative = inhibition in assay [5] is -9.5%. For the same compound, the Potency entry in assay [8] and in [9] was “inactive” in each case.
